Source: PubChem BioAssay (NCI)
The panel holds about 83,000 compounds, 20% with a hit somewhere; the sample as a whole holds those more often.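 Cell lines were cultured in 96-well plates, exposed to a single compound concentration, and assessed for percent growth 48 hours later.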 Active and inactive are the calls of the source. The calls were made as follows: active = growth percent below 10; inactive = the rest.

How the values were obtained:
Experiment in all cases: NCI-60 one-dose screen, 48 h (100 = growth as untreated, 0 = no growth, -100 = all killed)
Details in all cases: 10 µM unless noted
[1] = test system: NCI-H23 lung
[2] = test system: NCI-H322M lung
[3] = test system: NCI-H460 lung
[4] = test system: HOP-92 NSCLC
[5] = test system: NCI-H522 lung
[6] = test system: A549/ATCC NSCLC
[7] = test system: 786-0 renal
[8] = test system: COLO 205 colon
[9] = test system: DU-145 prostate
[10] = test system: HOP-62 NSCLC

Measured: growth

COc1nccc2cc3c(=O)n4c(cc5ccccc54)c(=O)n3c12
inactive: [1] 89.8% | [2] 86.3% | [3] 103% | [4] 118% | [5] 93.7% | [6] 104% | [7] 102% | [8] 102% | [9] 111%

COC(=O)[C@@H]1CCCN1C(=O)[C@H]1CCCN1C(=O)[C@@H](Cc1c[nH]c2ccccc12)NC(=S)Nc1cc(C(F)(F)F)cc(C(F)(F)F)c1
inactive: [1] 63.8% | [2] 38.8% | [3] 16.2% | [4] 80.9% | [5] 69.8% | [6] 28.4% | [7] 52.5% | [8] 22% | [9] 57.7%

O=c1oc2ccc(-c3ccc(F)cc3F)cc2c(=O)n1-c1ccc(Cl)c(C(F)(F)F)c1
active: [1] 6.77% | [3] 5.36% | [4] -29.4% | [5] -12.4% | [6] 7.35%
inactive: [2] 13.1% | [7] 17.4% | [8] 77.1% | [9] 21%

Nc1cccc(Nc2cc(S(=O)(=O)O)c(N)c3c2C(=O)c2ccccc2C3=O)c1
inactive: [1] 109% | [2] 124% | [3] 108% | [4] 132% | [5] 82.5% | [6] 102% | [7] 111% | [8] 110% | [9] 119%

O=c1c(-c2nc3ccccc3[nH]2)cc2ccccc2n1Cc1cn(Cc2ccccc2Cl)nn1
inactive: [1] 56.9% | [2] 52.3% | [4] 11.3% | [6] 15.4% | [8] 54% | [9] 18.1%
active: [3] 6.86% | [7] -20.2%

CC1(O)COCCCCOc2c(CN)cccc2NC(=O)c2nc(cnc2N)-c2ccc(cc2)S(=O)(=O)C(C)(C)C1 (configuration not stated)
active: [1] -66.7% | [2] -1.9% | [3] -61.9% | [4] -5.59% | [5] -40.5% | [6] -52.8% | [7] -58% | [8] -47.9% | [9] -73.4%

CN1C(=O)N(C)C2Nn3c(s/c(=C4\C(=O)N(CCc5ccccc5)c5ccccc54)c3=O)=NC21 (configuration not stated)
inactive: [1] 72% | [2] 72.6% | [3] 95.4% | [4] 93.2% | [5] 36.7% | [6] 55.6% | [7] 61.8% | [8] 60.1% | [9] 63%

S=C1CCCC(=S)N1
inactive: [1] 101% | [2] 107% | [3] 106% | [4] 105% | [5] 96.6% | [6] 98.3% | [7] 107% | [8] 115% | [9] 111%

COc1ccc(/C(C#N)=C/c2nc3c(N4CCOCC4)nc(Cl)nc3n2C)cc1OC
inactive: [1] 24% | [2] 29.9% | [6] 21.1%
active: [3] -15.2% | [4] -12.2% | [5] -28.4% | [7] -61.5% | [9] 8.07%

CCCC(=O)CC(C)=O.CCCC(=O)CC(C)=O.[Cu]
inactive: [1] 97.3% | [2] 99.5% | [3] 107% | [4] 96.5% | [5] 91% | [6] 79.4% | [7] 104% | [8] 97.4% | [9] 110%

Clc1ccc(Oc2ccc(Nc3ncnc4onc(-c5ccccc5)c34)cc2)c(Cl)c1
inactive: [1] 89.4% | [2] 111% | [3] 101% | [4] 102% | [5] 73.2% | [6] 91.2% | [7] 96.3% | [8] 105% | [9] 106%

c1ccc(-c2ccc(-c3nc4ccccc4[nH]3)cc2)cc1
inactive: [1] 94% | [2] 98.9% | [3] 95.6% | [4] 69.7% | [5] 94.3% | [6] 91.8% | [7] 88% | [8] 102% | [9] 95.2%

COc1ccc(C2NCCc3c2[nH]c2ccccc32)cc1CN1CCN(c2ccc(F)cc2)CC1 (configuration not stated)
active: [3] 5.7% | [4] -18.7%
inactive: [1] 64.8% | [2] 78.5% | [5] 40.8% | [6] 63.7% | [7] 51% | [8] 47.6% | [9] 78.5%

O=CCCCC(O)C=O (configuration not stated)
inactive: [1] 96.3% | [2] 109% | [3] 101% | [4] 107% | [5] 107% | [6] 105% | [7] 97.5% | [8] 100% | [9] 106%

COc1ccc(CCN2C(=O)CCSC2=S)cc1
inactive: [1] 80% | [2] 87.6% | [3] 77% | [4] 41.9% | [5] 11.1% | [6] 96.6% | [7] 16.8% | [8] 36.3% | [9] 13.8%

COc1cc(/C(C#N)=C/c2nc3c(N4CCOCC4)nc(Cl)nc3n2C)cc(OC)c1OC
active: [3] -3.75% | [4] -4.18% | [7] 6.45% | [9] 4.54%
inactive: [1] 18.2% | [2] 28.8% | [5] 15.7% | [6] 19.5%

CN1C(=O)N(C)C2C1NN=c1s/c(=C\c3ccc(Cl)cc3Cl)c(=O)n12 (configuration not stated)
active: [3] 3.01% | [8] 1.82% | [9] 5.98%
inactive: [2] 38.3% | [10] 54.3% | [4] 97.6% | [5] 17.5% | [6] 25.1% | [7] 24%

O=C(Cn1cc(COc2ncnc3c2cnn3-c2ccccc2)nn1)Nc1ccccn1
inactive: [1] 96.6% | [2] 93.6% | [3] 101% | [4] 75.2% | [5] 87.6% | [6] 94.2% | [7] 104% | [9] 101%

CCOC(=O)c1cc2c(n1Cc1ccccc1)-c1oncc1CCC2
inactive: [1] 88.3% | [2] 107% | [3] 97.3% | [4] 86.3% | [5] 61.4% | [6] 59.2% | [7] 102% | [8] 69% | [9] 114%

Cc1ccc(CN2CCC(C(=O)Nc3ccc(-c4cc5ccccc5[nH]4)cc3)CC2)o1
inactive: [1] 69.6% | [2] 95.1% | [3] 27.9% | [4] 36.8% | [5] 72% | [6] 33.7% | [7] 38.4% | [8] 83.4% | [9] 60.2%

CCCN1CCN(c2ccc3nc(-c4ccc5nc(-c6cc(OC)ccc6OC)[nH]c5c4)[nH]c3c2)CC1
inactive: [1] 103% | [2] 115% | [3] 100% | [4] 110% | [5] 113% | [6] 115% | [7] 101% | [9] 114%

COc1c2ccoc2c(/C=C/C=O)c2oc(-c3ccccc3)cc(=O)c12
inactive: [1] 50.4% | [2] 87.7% | [3] 89.4% | [4] 105% | [5] 67.9% | [6] 91.3% | [7] 94.4% | [8] 116% | [9] 63.1%

O=NN(C(=O)NC1CCC(C(=O)O)CC1)C1CCC(C(=O)O)CC1 (configuration not stated)
inactive: [1] 106% | [2] 107% | [3] 107% | [4] 98.8% | [5] 98.7% | [6] 106% | [7] 107% | [8] 115% | [9] 112%

Cn1cc(-c2ccc3ncc(-c4ccc(CC(=O)Nc5cc(C(C)(C)C)no5)cc4)nc3c2)cn1
inactive: [1] 36.6% | [2] 20.6% | [3] 22.8% | [4] 46.3% | [5] 41.6% | [6] 33.7% | [7] 39.2% | [9] 34.3%

COC(=O)c1c2c(c(C)[n+]([O-])c1C)C(=O)C(NCc1ccc(Br)cc1)=CC2=O
active: [3] 3.51%
inactive: [1] 11% | [2] 28.7% | [4] 78.1% | [5] 42.8% | [6] 18.2% | [7] 48.8% | [9] 53.3%

COc1ccc(N2C(=O)CC(c3cc(OC)c(OC)c(OC)c3)C3C2=NC(=O)N3C)cc1 (configuration not stated)
inactive: [1] 110% | [2] 105% | [3] 108% | [4] 105% | [5] 97.5% | [6] 104% | [7] 103% | [8] 101% | [9] 106%
